LAP4-GFP MLPCN: modulators of LAP4-GFP expression in yeast, primary screen, S. cerevisiae, multiplex flow cytometry, MLPCN library | 3 h; median GFP as percent of DMSO wells | GFP response vs DMSO, % at 10 µM | 320,000 tested, 0.34% active | AID 2023, 2009;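 active = GFP response vs DMSO above a set limit, about the screen mean plus 3 SD, cut at about 150% in these data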
MEP2 TOR yeast: modulators of MEP2-GFP levels in yeast, primary screen, S. cerevisiae, multiplex flow cytometry, MLPCN library. S. cerevisiae MEP2-GFP strain, 3 h; 100% = DMSO control level. GFP response vs DMSO, % at 10 µM. 330,000 tested, 0.51% active. AID 2016, 2009;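 active = GFP response versus DMSO above a set limit, roughly screen mean plus 3 SD, cut at about 180% in these data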;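 also: median GFP fluorescence of the barcode-gated MEP2-GFP cells per well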
RPL19A TOR yeast: RPL19A-GFP expression modulators in yeast, primary screen, cell-based, S. cerevisiae, multiplex flow cytometry, MLPCN; S. cerevisiae RPL19A-GFP strain, 3 h; hits give low values; percent response vs DMSO, % at 10 µM; 330,000 tested, 0.3% active;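 active = percent response vs DMSO below 50%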;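 also: median channel GFP fluorescence of the barcoded RPL19A-GFP strain; ratio of sample median GFP to plate DMSO average so 100% = DMSO; lower means less RPL19A-GFP as with rapamycin TOR inhibition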
CIT2-GFP yeast: modulators of CIT2-GFP expression in yeast, primary screen, S. cerevisiae, GFP fusion, multiplex flow cytometry, MLPCN library. 320,000 tested, 0.065% active. S. cerevisiae CIT2-GFP strain, 3 h; 100 means same as DMSO wells. GFP response vs DMSO, % at 10 µM;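 active = GFP response relative to DMSO above a set limit, near the screen mean plus 3 SD, cut at about 150% in these data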;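 also: ratio of well median GFP fluorescence to mean of DMSO wells on the plate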
AGP1 TOR yeast: modulators of AGP1-GFP expression in yeast TOR pathway, primary screen, cell-based, multiplex flow cytometry, S. cerevisiae, MLPCN library; 3 h; GFP as percent of DMSO wells; GFP response vs DMSO, % at 10 µM; 320,000 tested, 0.02% active; AID 2066, 2009;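 active = GFP response relative to DMSO above a set limit, near screen average plus 3 SD, cut at about 150% in these data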;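 also: median GFP channel fluorescence of the gated AGP1 strain per well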
LAP4 cherry2: LAP4-GFP expression modulators in yeast, confirmation, cell-based, second cherry pick, flow cytometry. GFP response vs DMSO, % at 10 µM. S. cerevisiae LAP4-GFP strain, 3 h. AID 2621, 2010. 590 tested, 20% active. shares compounds with LAP4-GFP MLPCN;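 active = GFP signal as percent of the solvent control above about 150%, meaning raised reporter expression, limit read from the data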;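 also: ratio of well median GFP fluorescence to plate DMSO mean so 100% = DMSO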
MEP2-GFP pick2: modulators of MEP2-GFP levels in yeast, confirmation, S. cerevisiae, flow cytometry GFP, second cherry picks; shares compounds with LAP4-GFP MLPCN; S. cerevisiae MEP2-GFP strain, 3 h; GFP response vs DMSO, % at 10 µM; 590 tested, 10% active; AID 2622, 2010;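 active = GFP signal above 150% of the solvent control wells, that is a rise of more than half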;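 also: median channel GFP fluorescence of all gated yeast cells per well; ratio of median GFP to plate DMSO average so 100% = DMSO level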
RPL19A GFP CP2: RPL19A-GFP modulators in TOR pathway yeast, confirmation, cell-based, S. cerevisiae, flow cytometry, second cherry pick | shares compounds with LAP4-GFP MLPCN | S. cerevisiae RPL19A-GFP strain, 3 h; hits give low values; 100% means same as DMSO wells | GFP response vs DMSO, % at 10 µM | 590 tested, 3% active;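 active = under 65% GFP response relative to DMSO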;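 also: median GFP channel fluorescence per well over the all cells gate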
CIT2-GFP pick2: modulators of CIT2-GFP expression in yeast, confirmation, flow cytometry, second cherry pick, single plex; shares compounds with LAP4-GFP MLPCN; S. cerevisiae CIT2-GFP strain, 3 h; DMSO control wells read 100%; GFP response vs DMSO, % at 10 µM; 590 tested, 8% active; AID 2624, 2010;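 active = GFP response vs DMSO above about 150%, limit read from the data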;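 also: median green fluorescence per well over all gated yeast cells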
AGP1 GFP CP2: AGP1-GFP expression modulators, hit retest, confirmation, cell-based, flow cytometry, S. cerevisiae, cherry pick set 2 | percent response vs DMSO, % at 10 µM | S. cerevisiae AGP1-GFP strain, 3 h | 590 tested, under 10 active | shares compounds with LAP4-GFP MLPCN;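 active = over 150 percent of DMSO response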;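 also: median GFP channel fluorescence over all cells without mother daughter split; sample median GFP divided by mean DMSO control so 100% equals DMSO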
Yeast autofluor: compound autofluorescence in yeast s288c, dose response, artefact control for yeast TOR pathway GFP screen, s288c strain. shares compounds with LAP4-GFP MLPCN. S. cerevisiae s288c, 520 nm autofluorescence, flow cytometry, 3 h; hits give high values; zero means same as solvent-only cells. fluorescence change (kMESF span) at 33 µM. 610 tested, under 10 active. AID 2757, 2010;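 active = fluorescence span over the dose series, or activity score, above about 33, limit read from the data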
s288c autofl DR: autofluorescence of compounds in yeast s288c, dose response, artefact control for yeast TOR pathway GFP screen, primary hits, KU SAR, s288c parental; shares compounds with LAP4-GFP MLPCN; S. cerevisiae s288c parental, compound autofluorescence, flow cytometry, 3 h; fluorescence change (span) at 33 µM; 110 tested, under 10 active; AID 488829, 2010;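 active = fluorescence change span, or the activity score built from it, above 25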
TORC1 bypass: wild-type yeast growth inhibition sparing TORC1 bypass cells, mechanism study for yeast TOR pathway GFP screen, BY4741 wild type, TORC1 bypass strain | growth rating (0-3) at 30 µM | 120 tested, under 10 active | AID 504456, 2011 | S. cerevisiae BY4741 spot growth rating, 48-72 h; hits give low values | shares compounds with LAP4-GFP MLPCN;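 active = growth rating at most 1 for wild type yeast while the TORC1 bypass strain still grows fully, rated 3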
Active calls of the source: *. Most compounds without a hit are left out; they make up all but 0.93% or so of the library.

Results for O=C(/C=C/c1ccccn1)c1ccc(Br)cc1O ?
LAP4-GFP MLPCN: 155*; MEP2 TOR yeast: 84; RPL19A TOR yeast: 87; CIT2-GFP yeast: 81; AGP1 TOR yeast: 88; LAP4 cherry2: 165*; MEP2-GFP pick2: 119; RPL19A GFP CP2: 91; CIT2-GFP pick2: 96; AGP1 GFP CP2: 95; Yeast autofluor: 1.5

What do the screens show for `Cc1cnc(C(=O)OC(C)C(=O)c2c(C)[nH]c3ccccc23)cn1` (stereo not given)?
LAP4-GFP MLPCN: 125; MEP2 TOR yeast: 87; RPL19A TOR yeast: 88; CIT2-GFP yeast: 71; AGP1 TOR yeast: 92

What do the screens show for `COc1ccc(-c2ncncc2-c2csc(C)n2)c(O)c1OC`?
LAP4-GFP MLPCN: 99; MEP2 TOR yeast: 99; RPL19A TOR yeast: 98; CIT2-GFP yeast: 89; AGP1 TOR yeast: 91

How did COc1cc(OC)cc(C(=O)N[C@H](C(=O)NCc2cccs2)C(C)C)c1 do in these assays?
LAP4-GFP MLPCN: 112; MEP2 TOR yeast: 98; RPL19A TOR yeast: 100; CIT2-GFP yeast: 105; AGP1 TOR yeast: 113

Results for COc1ccccc1C1c2ccc3ccccc3c2Oc2ncn(CCN(C)C)c(=N)c21 (stereo not given) ?
LAP4-GFP MLPCN: 95; MEP2 TOR yeast: 103; RPL19A TOR yeast: 92; CIT2-GFP yeast: 94; AGP1 TOR yeast: 85

How did O=c1c2cc(Br)ccc2nc(-c2ccc([N+](=O)[O-])cc2)n1O do in these assays?
LAP4-GFP MLPCN: 121; MEP2 TOR yeast: 88; RPL19A TOR yeast: 65; CIT2-GFP yeast: 69; AGP1 TOR yeast: 68; LAP4 cherry2: 148; MEP2-GFP pick2: 169*; RPL19A GFP CP2: 51*; CIT2-GFP pick2: 121; AGP1 GFP CP2: 80; Yeast autofluor: 0.2

How did CC(=O)Nc1ccc(N(C(=O)Cn2nnc3ccccc32)C(C(=O)NC2CCCC2)c2ccc(O)c(O)c2)cc1 (stereo not given) do in these assays?
LAP4-GFP MLPCN: 106; MEP2 TOR yeast: 100; RPL19A TOR yeast: 97; CIT2-GFP yeast: 94; AGP1 TOR yeast: 99

How did C#CCOCCOCCOCCNc1nc(N2CCN(C(=O)CCCCCCCCCCNC(=O)[C@H](CCCCN)n3cc(C)nn3)CC2)nc(N2CCN(C(=O)CCCCCCCCCCNC(=O)[C@H](CCCN=C(N)N)n3cc(C[C@@H](C)CC)nn3)CC2)n1 do in these assays?
LAP4-GFP MLPCN: 191*; MEP2 TOR yeast: 99; RPL19A TOR yeast: 81; CIT2-GFP yeast: 76; AGP1 TOR yeast: 90; LAP4 cherry2: 102; MEP2-GFP pick2: 169*; RPL19A GFP CP2: 85; CIT2-GFP pick2: 95; AGP1 GFP CP2: 109; Yeast autofluor: 0

How did CCC1(c2ccccc2)ON(c2c(Br)cccc2Br)C1=O (stereo not given) do in these assays?
LAP4-GFP MLPCN: 131; MEP2 TOR yeast: 86; RPL19A TOR yeast: 80; CIT2-GFP yeast: 82; AGP1 TOR yeast: 60; LAP4 cherry2: 124; MEP2-GFP pick2: 118; RPL19A GFP CP2: 100; CIT2-GFP pick2: 113; AGP1 GFP CP2: 94; Yeast autofluor: 0.5

What do the screens show for `CC(C)(C)c1cc(C(c2cccnc2)N2CCN(CCO)CC2)cc(C(C)(C)C)c1O` (stereo not given)?
LAP4-GFP MLPCN: 161*; MEP2 TOR yeast: 99; RPL19A TOR yeast: 89; CIT2-GFP yeast: 95; AGP1 TOR yeast: 83; Yeast autofluor: 24

How did CCNc1c([N+](=O)[O-])c(=O)n(CC)c2ccccc12 do in these assays?
LAP4-GFP MLPCN: 99; MEP2 TOR yeast: 92; RPL19A TOR yeast: 96; CIT2-GFP yeast: 100; AGP1 TOR yeast: 97

Results for CC(OC(=O)Cn1cnc2ccccc2c1=O)C(=O)NCc1ccccc1 (stereo not given) ?
LAP4-GFP MLPCN: 101; MEP2 TOR yeast: 112; RPL19A TOR yeast: 104; CIT2-GFP yeast: 106; AGP1 TOR yeast: 112

What do the screens show for `O=[N+]([O-])c1cc(Cl)cc(/C=N\Nc2ccccn2)c1O`?
LAP4-GFP MLPCN: 147; MEP2 TOR yeast: 122; RPL19A TOR yeast: 52; CIT2-GFP yeast: 74; AGP1 TOR yeast: 46; LAP4 cherry2: 179*; MEP2-GFP pick2: 192*; RPL19A GFP CP2: 82; CIT2-GFP pick2: 165*; AGP1 GFP CP2: 84; Yeast autofluor: 2.7

What do the screens show for `CCOC(=O)N1CCN(C(=O)c2ccc(S(=O)(=O)Nc3ccccc3)cc2)CC1`?
LAP4-GFP MLPCN: 102; MEP2 TOR yeast: 111; RPL19A TOR yeast: 96; CIT2-GFP yeast: 172*; AGP1 TOR yeast: 88; LAP4 cherry2: 108; MEP2-GFP pick2: 105; RPL19A GFP CP2: 101; CIT2-GFP pick2: 102; AGP1 GFP CP2: 99

How did Cc1cc2c(cc1S(=O)(=O)CCC(=O)Nc1cccc(C(F)(F)F)c1)OCC(=O)N2 do in these assays?
LAP4-GFP MLPCN: 92; MEP2 TOR yeast: 104; RPL19A TOR yeast: 100; CIT2-GFP yeast: 98; AGP1 TOR yeast: 95

What do the screens show for `O=C(O)/C=C/C(=O)c1ccc2c(c1)CCc1ccccc1-2`?
LAP4-GFP MLPCN: 226*; MEP2 TOR yeast: 89; RPL19A TOR yeast: 72; CIT2-GFP yeast: 60; AGP1 TOR yeast: 78; LAP4 cherry2: 129; MEP2-GFP pick2: 165*; RPL19A GFP CP2: 69; CIT2-GFP pick2: 87; AGP1 GFP CP2: 77; Yeast autofluor: 1.2

How did CCOC(=O)CCS(=O)(=O)c1nc(-c2ccccc2)cc(C(F)(F)F)n1 do in these assays?
LAP4-GFP MLPCN: 185*; MEP2 TOR yeast: 145; RPL19A TOR yeast: 90; CIT2-GFP yeast: 99; AGP1 TOR yeast: 130; Yeast autofluor: 0.4; s288c autofl DR: 0.24; TORC1 bypass: 3

Assay outcomes (PubChem BioAssay)
